Assay outcomes (PubChem BioAssay)
The list is not random: actives were taken first. Their share in the collection is about 0.52%.
Vif-APOBEC3F blk: qHTS for Inhibitors of Vif-A3F Interactions: qHTS. HeLa A3F-eYFP + Vif (tagged APOBEC3F with the HIV-1 protein that degrades it), YFP fluorescence increase. Potency, µM (highest dose often 46.1 µM), for inactives: at the highest dose activity, negative = active. 390,000 tested, 0.2% active. AID 602313, 2012; also: % of control where 0% means no effect; nearly all actives have a fitted effect of over 65% in size
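Fluorescence increase (Ex 488/Em 500-530) after overnight compound treatment at 37 deg C flags inhibition of Vif-driven A3F-eYFP loss in stable HeLa A3F-eYFP/Vif cells seeded overnight beforehand.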
Vif-APOBEC3G blk: qHTS for Inhibitors of Vif-A3G Interactions: qHTS; DNA dC->dU-editing enzyme APOBEC-3G (Homo sapiens), Q9HC16; HeLa A3G-eYFP + Vif (tagged APOBEC3G with the HIV-1 protein that degrades it), YFP fluorescence, overnight; Potency, µM (doses to about 46.1 µM), for the others: at the highest dose activity, negative = active, most hits filed as inhibitors; 410,000 tested, 0.076% active; also: % is scaled to controls: 0 for no effect and ±100 for the full control effect; nearly all actives have a fitted effect of over 60% in size
Target sequence (Q9HC16 whole entry, looked up): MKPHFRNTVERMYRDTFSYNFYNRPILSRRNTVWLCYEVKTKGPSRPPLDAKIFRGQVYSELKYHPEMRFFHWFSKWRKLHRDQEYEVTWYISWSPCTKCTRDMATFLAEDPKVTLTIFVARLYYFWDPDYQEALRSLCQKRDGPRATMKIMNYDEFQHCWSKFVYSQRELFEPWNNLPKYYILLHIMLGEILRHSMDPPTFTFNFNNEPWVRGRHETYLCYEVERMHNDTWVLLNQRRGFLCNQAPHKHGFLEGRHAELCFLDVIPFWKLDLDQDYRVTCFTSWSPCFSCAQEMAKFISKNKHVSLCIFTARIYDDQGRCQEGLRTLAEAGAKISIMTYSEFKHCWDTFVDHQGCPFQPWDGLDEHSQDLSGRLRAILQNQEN
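HeLa cells stably expressing Vif and C-terminally eYFP-tagged A3G, seeded overnight at 37 deg C, then exposed to compound by pintool overnight at 37 deg C. Rise in yellow fluorescence (Ex 488/Em 500-530, Acumen) marks blocked Vif-driven A3G degradation.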
PINK1 expr mod: A Quantitative High throughput Screen to Identify Chemical Modulators of PINK1 Expression | Potency, µM (titrated, usually from 76.6 µM), for the others: at the top dose activation (PINK1 increase), usual class: activators | 410,000 tested, 0.2% active | PINK1 immunofluorescence, high-content cytometry, 24 h; active = well fitted activation curve with a large enough effect; inconclusive = small, poorly fitted or top-dose-only effect; cell line not stated here; also: % of control where 0% means no effect; nearly all actives have a fitted effect of over 65% in size
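Readout is PINK1 immunofluorescence, quantified alongside mitochondrial, cell and nuclear markers by laser-scanning microplate cytometry. Cells from a stable line were exposed to compound titrations (5 concentrations) for 24 hours, with CCCP controls.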
Epigenetic reg: Quantitative High-Throughput Screen for Regulators of Epigenetic Control | murine LDR cells, GFP reporter derepression, 30 h | 280,000 tested, 0.2% active | Potency, µM (highest dose often 53.9 µM), without a hit: at the highest dose GFP activation, most hits filed as activators | AID 1865, 2009; also: % of control where 0% means no effect; nearly all actives have a fitted effect of over 60% in size
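GFP-positive cell count by laser-scanning cytometry (objects 20–120 um) after 30 h, 37 C compound exposure of murine LDR cells; reporter is CMV-GFP integrated at a silenced locus, inducible by HDAC or DNMT inhibitors.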
* = called active by the depositor; [ ] = dose if it differs, or a comment. Unless noted, calls follow the shape of the dose curve; as a rule, active = well fitted curve in the direction sought with a large enough effect; inconclusive = small, poorly fitted or top-dose-only effect, or another doubt; inactive = no such curve, though single readings can be large; an effect the other way counts as inactive or inconclusive. Potency is read from the fitted curve at half-maximal effect.

How did Cc1ccc(C(=O)C[n+]2ccc3ccccc3c2)cc1 do in these assays?
Vif-APOBEC3F blk: -7.5%; Vif-APOBEC3G blk: -2.0%; PINK1 expr mod: -1.7%; Epigenetic reg: -4.1%

How did Cc1nc(N2CCOCC2)[nH]c(=O)c1CCC(C)C do in these assays?
Vif-APOBEC3F blk: -24.3%; Vif-APOBEC3G blk: -3.5%; PINK1 expr mod: -19.7%[38.3 µM]; Epigenetic reg: -1.0%

How did Cc1oc(-c2ccccc2NC(=O)c2ccsc2)nc1CN(C)Cc1ccc2c(c1)CCCN2C do in these assays?
PINK1 expr mod: 2.4%

What do the screens show for `Cc1[nH]c2ccccc2c1/C=C/C(=O)c1ccccc1`?
Vif-APOBEC3F blk: 28.2µM*; Vif-APOBEC3G blk: inconclusive; PINK1 expr mod: 2.8%; Epigenetic reg: inconclusive

What do the screens show for `CCCCCCCNC1=CC(=O)CC(c2ccccc2)C1` (stereo unspecified)?
Vif-APOBEC3F blk: 1.5%; Vif-APOBEC3G blk: -2.5%; PINK1 expr mod: 39.8µM*; Epigenetic reg: 0.0%

How did NC(=O)CC(NC(=O)Cc1ccc(Br)cc1)c1ccc(NCc2ccc(F)cc2)c([N+](=O)[O-])c1 (stereo unspecified) do in these assays?
Vif-APOBEC3F blk: 11.2µM*; Vif-APOBEC3G blk: inconclusive; PINK1 expr mod: 20.4%; Epigenetic reg: inconclusive

Results for COc1ccc(CN2CCN(C(C)=O)CC2)cc1OC1CCN(C(=O)c2ccc3[nH]c(C)c(C)c3c2)CC1 ?
PINK1 expr mod: -1.1%

Results for Cc1ccccc1NCC(=O)N=Nc1c(O)[nH]c2ccc([N+](=O)[O-])cc12 ?
Vif-APOBEC3F blk: inconclusive; Vif-APOBEC3G blk: 5.01µM*; PINK1 expr mod: 2.4%; Epigenetic reg: 1.4%

Results for C=CCn1c(SCC(=O)N2CCN(c3ccccc3)CC2)nnc1-c1ccco1 ?
Vif-APOBEC3F blk: 12.2%; Vif-APOBEC3G blk: 1.0%; PINK1 expr mod: -2.6%; Epigenetic reg: 0.0%

What do the screens show for `CCOc1ccc(C(=O)Nc2cc(-c3nc4ccccc4[nH]3)ccc2Cl)cc1[N+](=O)[O-]`?
Vif-APOBEC3F blk: -1.8%; Vif-APOBEC3G blk: 12.6µM*; PINK1 expr mod: -3.7%; Epigenetic reg: 1.5%

How did CCCN1CCc2c(sc(NC(=S)NC(=O)c3ccccc3)c2C#N)C1 do in these assays?
Vif-APOBEC3F blk: 25.1µM*; Vif-APOBEC3G blk: -30.3%; PINK1 expr mod: 2.6%; Epigenetic reg: inconclusive

How did Cc1cccc(NCc2ccc(O)c3ncccc23)c1C do in these assays?
Vif-APOBEC3F blk: inconclusive; Vif-APOBEC3G blk: 5.1%; PINK1 expr mod: 15.8µM*; Epigenetic reg: 9.6%

Results for COCCN1CCn2c(nc3cc(NC(=O)NC4CCCCC4)ccc32)C1 ?
Vif-APOBEC3F blk: -8.0%; Vif-APOBEC3G blk: 1.8%; PINK1 expr mod: 0.5%; Epigenetic reg: -1.0%

Results for Cc1ccc(S(=O)(=O)/N=C(/Nc2ccc([N+](=O)[O-])cc2[N+](=O)[O-])c2ccccc2)cc1 ?
Vif-APOBEC3F blk: -11.2%; Vif-APOBEC3G blk: -0.6%; PINK1 expr mod: 35.5µM*

What do the screens show for `Cc1cc(C)c2c3c(c(-c4ccccc4)n2n1)c(=O)n(C)c(=O)n3C`?
Vif-APOBEC3F blk: 12.8%; Vif-APOBEC3G blk: 1.9%; PINK1 expr mod: 1.6%

Results for COC(=O)c1c(-c2ccccc2Cl)noc1/C=C/N(C)C ?
Vif-APOBEC3F blk: inconclusive; Vif-APOBEC3G blk: inconclusive; PINK1 expr mod: 2.9%; Epigenetic reg: 22.4µM*

What do the screens show for `O=C(CCN1C(=O)/C(=C/C=C/c2ccccc2)SC1=S)Nc1ccccn1`?
Vif-APOBEC3F blk: inconclusive; Vif-APOBEC3G blk: -8.8%; PINK1 expr mod: 9.1%; Epigenetic reg: 14.1µM*

What do the screens show for `COc1ccccc1C1CN(CC(=O)N2CCC(C(O)c3ccccn3)CC2)Cc2ccccc2O1` (stereo unspecified)?
PINK1 expr mod: 1.3%

Results for C=Cc1ccc(C(=O)N2CCc3c(cnc(C)c3CNC(=O)c3ccc4c(c3)OCO4)C2)cc1 ?
PINK1 expr mod: -0.7%

Results for COc1ccc(/C=C2\SC(=S)N(CCCC(=O)Nc3cc(C)on3)C2=O)cc1OC ?
Vif-APOBEC3F blk: -8.7%; Vif-APOBEC3G blk: 0.2%; PINK1 expr mod: 10µM*

How did Cc1oc(-c2ccccc2NC(=O)C2CCC2)nc1CNC(=O)c1ccc(C#CC(C)(C)O)cc1 do in these assays?
PINK1 expr mod: 2.8%

What do the screens show for `Cc1cc(F)ccc1S(=O)(=O)Nc1ccccc1C(=O)Nc1ncn[nH]1`?
Vif-APOBEC3F blk: -7.3%; Vif-APOBEC3G blk: -2.5%; PINK1 expr mod: 1.8%; Epigenetic reg: -7.2%

Results for Cc1ccc(-c2nc(Nc3cccc(C)c3)sc2CC(=O)O)cc1 ?
Vif-APOBEC3F blk: inconclusive; Vif-APOBEC3G blk: -20.6%; PINK1 expr mod: 11.0%; Epigenetic reg: 1.1%

How did Cc1cc(C)nc(NN2C(=O)/C(=C/c3ccccc3)SC2=S)n1 do in these assays?
Vif-APOBEC3F blk: -11.8%; Vif-APOBEC3G blk: 0.8%; PINK1 expr mod: 10µM*; Epigenetic reg: -2.8%

How did Cc1ccc(OCC(=O)N/N=C/c2ccccc2)c([N+](=O)[O-])c1 do in these assays?
Vif-APOBEC3F blk: 1.5%; Vif-APOBEC3G blk: 1.9%; PINK1 expr mod: 1.6%; Epigenetic reg: 3.3%

Results for O=C(O)c1ccc(-c2ccc(/C=N/Nc3ccc([N+](=O)[O-])cc3)o2)cc1 ?
Vif-APOBEC3F blk: inconclusive; Vif-APOBEC3G blk: 10µM*; PINK1 expr mod: -0.1%; Epigenetic reg: inconclusive

What do the screens show for `Cc1[nH]c2ccccc2c1/C=N/NC(=O)c1ccccc1`?
Vif-APOBEC3F blk: -0.5%; Vif-APOBEC3G blk: -4.8%; PINK1 expr mod: 0.9%

What do the screens show for `O=C(Nc1ccc(Br)cc1)c1cccc(S(=O)(=O)Nc2cnc3ccccc3c2)c1`?
Vif-APOBEC3F blk: 6.8%; Vif-APOBEC3G blk: -6.2%; PINK1 expr mod: inconclusive; Epigenetic reg: -3.2%

How did COc1ccc(S(=O)(=O)NCc2nc(N3CCCC3)c3cccc(C)c3n2)cc1OC do in these assays?
PINK1 expr mod: 0.0%

What do the screens show for `CC(=O)Nc1ccc(N/C=C/C(=O)c2ccc(Cl)cc2)cc1`?
Vif-APOBEC3F blk: inconclusive; Vif-APOBEC3G blk: 0.2%; PINK1 expr mod: 11.2µM*

How did Nc1ccc(N2CCCCC2)cc1N1CCCCC1 do in these assays?
Vif-APOBEC3F blk: inconclusive; Vif-APOBEC3G blk: -18.2%; PINK1 expr mod: 15.8µM*; Epigenetic reg: -1.8%

Results for CCn1c(-c2ccccc2F)nc2cc(NC(C)=O)cc(C(=O)NCC3CCOCC3)c21 ?
PINK1 expr mod: 0.1%

How did Cc1cc(S(=O)(=O)N(Cc2ccccn2)Cc2ccco2)ccc1-n1cnnn1 do in these assays?
Vif-APOBEC3F blk: -8.0%; Vif-APOBEC3G blk: -0.6%; Epigenetic reg: -0.8%

What do the screens show for `COc1cc(CN2CCC3(CC2)CC3C(=O)Nc2ccc3sc(C)nc3c2)ccc1F` (stereo unspecified)?
PINK1 expr mod: 0.0%
